# Measurements taken from PubChem BioAssay (NCI).
# About 83,000 compounds went through this panel and 20% of them were active in at least one assay; those are over-represented in the sample as a whole.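 Cells were grown in 96-well plates and exposed to the test compound at a single concentration for 48 hours; results are reported as percent growth, with values below 10 considered active.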 A number with no mark means an inactive call.
# Tested on: MDA-MB-468 breast
# Test: NCI-60 one-dose screen, 48 h (100 = growth as untreated, 0 = no growth, -100 = all killed)
# Settings: 10 µM unless noted
row,Structure (SMILES),growth [%]
1,CN1CCN(C(=O)[C@@]2(C)CC[C@]3(C)CC[C@]4(C)C(=CC[C@@H]5[C@@]6(C)CCC(=O)NC(C)(C)[C@@H]6CC[C@]54C)[C@@H]3C2)CC1,13.5
2,O=C(NNC(=O)N1c2ccccc2C=Cc2ccccc21)c1ccc2ccccc2c1,87.7
3,O=C(Nc1ccccc1)Nc1nc2ccc([N+](=O)[O-])cc2[nH]1,22.1
